Results: PubChem BioAssay (NCI)
The panel holds about 79,000 compounds, 15% with a hit somewhere; the sample as a whole holds those more often. Calls of active or inactive are those of the source. No stated cut-off is given here; in the data, active means growth inhibition above about 70%; inactive means the rest.

Columns and labels:
[1] = NCI Yeast Anticancer Drug Screen. Data for the rad52 strain (AID 147);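 further: 0% = growth of vehicle-treated control cultures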; details: S. cerevisiae rad52 mutant growth inhibition, active compounds read high
Method in brief: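 Vehicle-treated cultures served as the reference for growth inhibition of compound-exposed yeast bearing a DNA repair mutation.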

[2] = NCI Yeast Anticancer Drug Screen. Data for the wt1 strain (AID 149);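 further: 0% = growth of vehicle-treated wt1 cultures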; details: S. cerevisiae wt1 strain (SPY 50644) growth inhibition, active compounds read high
Method in brief: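 Measured: growth of wt1 yeast under compound versus vehicle treatment, reported as inhibition.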

[3] = NCI Yeast Anticancer Drug Screen. Data for the rad50EPP+ strain (AID 151);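 further: 0% = growth of vehicle-treated control cultures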; details: S. cerevisiae rad50 mutant strain, active compounds read high
Method in brief: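 In this screen, rad50EPP+ yeast were exposed to compounds. Growth inhibition was scored against vehicle-treated controls.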

[4] = NCI Yeast Anticancer Drug Screen. Data for the mgt1 strain (AID 153); details: S. cerevisiae mgt1 mutant growth inhibition, active compounds read high
Method in brief: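 mgt1 strain exposed; growth vs vehicle control recorded as inhibition.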

[5] = NCI Yeast Anticancer Drug Screen. Data for the rad50 strain (AID 155);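 further: 0% = growth of vehicle-only cultures of the same strain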; details: S. cerevisiae rad50 strain growth inhibition, active compounds read high
Method in brief: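 Growth of the mutant yeast was measured after compound exposure and referenced to vehicle-treated cultures.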

[6] = NCI Yeast Anticancer Drug Screen. Data for the mec2-1 strain (AID 157); details: S. cerevisiae mec2-1 strain, active compounds read high
Method in brief: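 Vehicle-treated cultures served as reference for growth inhibition of compound-exposed mec2-1 yeast.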

[7] = NCI Yeast Anticancer Drug Screen. Data for the rad14 strain (AID 159);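 further: 0% = growth of vehicle-treated control cultures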; details: S. cerevisiae rad14 strain growth inhibition, active compounds read high
Method in brief: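 Here, inhibition of yeast growth was measured after compound exposure, using a strain with a genetic defect in DNA damage repair and vehicle-treated cultures as the reference.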

[8] = NCI Yeast Anticancer Drug Screen. Data for the sgs1 mgt1 strain (AID 161);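 further: 0% = growth of cultures given vehicle only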; details: S. cerevisiae sgs1 mgt1 strain, active compounds read high
Method in brief: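 Mutant yeast exposed to compound; growth scored against vehicle-only wells.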

[9] = NCI Yeast Anticancer Drug Screen. Data for the CLN2oe strain (AID 163);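 further: 0% = growth of vehicle-only control cultures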; details: S. cerevisiae CLN2oe strain, active compounds read high
Method in brief: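 Inhibition relative to vehicle-treated yeast is reported. Cells: strain with genetic alteration in cell-cycle control, grown with compound.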

[10] = NCI Yeast Anticancer Drug Screen. Data for the cln2 rad14 strain (AID 165);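 further: 0% = growth equal to vehicle treated cultures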; details: S. cerevisiae cln2 rad14 strain, active compounds read high
Method in brief: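 Each compound was tested on cln2 rad14 yeast. Inhibition of growth was calculated against vehicle-exposed controls.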

[11] = NCI Yeast Anticancer Drug Screen. Data for the bub3 strain (AID 167); details: S. cerevisiae bub3 mutant strain, active compounds read high
Method in brief: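 Whole-cell yeast assay. The mutant strain was incubated with compounds, and growth inhibition was determined by comparison with vehicle-treated cells.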

[12] = NCI Yeast Anticancer Drug Screen. Data for the wt2 strain (AID 169);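 further: 0% = growth of vehicle-treated yeast cultures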; details: S. cerevisiae wt2 strain growth inhibition, active compounds read high
Method in brief: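 Inhibition of yeast growth was determined after compound treatment, normalised to controls receiving only vehicle.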

[13] = NCI Yeast Anticancer Drug Screen. Data for the mlh1 strain (AID 171);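 further: 0% = growth of vehicle-treated control cultures of the same strain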; details: S. cerevisiae mlh1 strain growth inhibition, active compounds read high
Method in brief: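 Vehicle-normalised growth inhibition of a repair- or checkpoint-altered yeast strain following compound treatment.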

[14] = NCI Yeast Anticancer Drug Screen. Data for the sgs1 strain (AID 173);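 further: 0% = growth of vehicle-only control cultures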; details: S. cerevisiae sgs1 mutant, active compounds read high
Method in brief: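 Screen format: yeast with repair or checkpoint alterations, compound exposure, growth read relative to vehicle.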

[15] = NCI Yeast Anticancer Drug Screen. Data for the mlh1 rad18 strain (AID 175); details: S. cerevisiae mlh1 rad18 strain growth inhibition, active compounds read high
Method in brief: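 Vehicle-treated cultures served as the reference for growth inhibition in a yeast strain carrying DNA damage repair alterations exposed to each compound.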

[16] = NCI Yeast Anticancer Drug Screen. Data for the rad18 strain (AID 177); details: S. cerevisiae rad18 mutant growth inhibition, active compounds read high
Method in brief: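 Test articles were incubated with altered yeast defective in DNA damage repair. Results are given as inhibition of growth versus vehicle.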

[17] = at 5.0 µM (retest, dose inferred, filed as 0.5)
[18] = at 50.0 µM (retest, dose inferred, filed as 5.0)

Measured: growth inhibition

O=C1OC(=O)C2CCCC3CCCC1C32 (stereo unspecified)
inactive: [1]; at 1.2 µM 23% | [1]; at 3.7 µM 67% | [2]; at 1.2 µM 7% | [2]; at 3.7 µM 51% | [3]; at 1.2 µM 42% | [3]; at 3.7 µM 54% | [4]; at 1.2 µM 34% | [4]; at 3.7 µM 48% | [5]; at 1.2 µM 17% | [5]; at 3.7 µM 68% | [5]; [17] -10% | [5]; at 50.0 µM 39% | [6]; at 1.2 µM 39% | [6]; at 3.7 µM 33% | [6]; [17] -8% | [6]; at 50.0 µM 36.8% | [7]; at 1.2 µM 17% | [7]; at 3.7 µM 28% | [7]; at 11.0 µM 47% | [8]; [17] -21% | [8]; [18] 10% | [8]; at 50.0 µM 55.1% | [9]; at 1.2 µM 40% | [10]; [17] 15% | [10]; at 50.0 µM 20.8% | [11]; at 1.2 µM 28% | [11]; at 3.7 µM 66% | [11]; [17] 53% | [12]; at 1.2 µM 36% | [12]; at 3.7 µM 62% | [13]; at 1.2 µM 44% | [13]; at 3.7 µM 64% | [14]; at 1.2 µM 26% | [15]; [17] 31% | [15]; at 50.0 µM 26.9% | [16]; at 1.2 µM 25% | [16]; at 3.7 µM 67%
active: [1]; at 11.0 µM 85% | [1]; at 33.0 µM 90% | [1]; at 100.0 µM 97% | [2]; at 11.0 µM 83% | [2]; at 33.0 µM 90% | [2]; at 100.0 µM 97% | [3]; at 11.0 µM 75% | [3]; at 33.0 µM 90% | [3]; at 100.0 µM 95% | [4]; at 11.0 µM 82% | [4]; at 33.0 µM 87% | [4]; at 100.0 µM 96% | [5]; at 11.0 µM 93% | [5]; at 33.0 µM 96% | [5]; [18] 97% | [5]; at 100.0 µM 96% | [6]; at 11.0 µM 71% | [6]; at 33.0 µM 95% | [6]; [18] 99% | [6]; at 100.0 µM 97% | [7]; at 33.0 µM 87% | [7]; at 100.0 µM 94% | [9]; at 3.7 µM 71% | [9]; at 11.0 µM 95% | [9]; at 33.0 µM 97% | [9]; at 100.0 µM 96% | [10]; [18] 98% | [11]; at 11.0 µM 93% | [11]; at 33.0 µM 96% | [11]; [18] 99% | [11]; at 50.0 µM 71.5% | [11]; at 100.0 µM 97% | [12]; at 11.0 µM 80% | [12]; at 33.0 µM 89% | [12]; at 100.0 µM 96% | [13]; at 11.0 µM 93% | [13]; at 33.0 µM 96% | [13]; at 100.0 µM 97% | [14]; at 3.7 µM 78% | [14]; at 11.0 µM 93% | [14]; at 33.0 µM 94% | [14]; at 100.0 µM 98% | [15]; [18] 98% | [16]; at 11.0 µM 94% | [16]; at 33.0 µM 94% | [16]; at 100.0 µM 97%

COc1cc(C2C3=C(COC3=O)Oc3cc4c(cc32)OCO4)ccc1O (stereo unspecified)
inactive: [1]; at 1.2 µM -1% | [1]; at 3.7 µM 2% | [1]; at 11.0 µM 7% | [1]; at 33.0 µM 34% | [2]; at 1.2 µM -2% | [2]; at 3.7 µM -7% | [2]; at 11.0 µM -5% | [2]; at 33.0 µM -5% | [2]; at 100.0 µM 31% | [3]; at 1.2 µM -3% | [3]; at 3.7 µM 0% | [3]; at 11.0 µM -3% | [3]; at 33.0 µM 4% | [3]; at 100.0 µM 15% | [4]; at 1.2 µM -1% | [4]; at 3.7 µM 1% | [4]; at 11.0 µM 0% | [4]; at 33.0 µM -5% | [4]; at 100.0 µM 30% | [5]; at 1.2 µM 0% | [5]; at 3.7 µM 5% | [5]; at 11.0 µM -10% | [5]; at 33.0 µM 35% | [5]; at 50.0 µM 55.9% | [6]; at 1.2 µM -3% | [6]; at 3.7 µM -2% | [6]; [17] -10% | [6]; at 11.0 µM -3% | [6]; at 33.0 µM -4% | [6]; [18] -10% | [6]; at 50.0 µM 32.2% | [6]; at 100.0 µM 33% | [7]; at 1.2 µM 1% | [7]; at 3.7 µM -1% | [7]; at 11.0 µM -6% | [7]; at 33.0 µM -8% | [7]; at 100.0 µM -20% | [8]; at 50.0 µM 22.4% | [9]; at 1.2 µM 0% | [9]; at 3.7 µM 8% | [9]; at 11.0 µM -1% | [9]; at 33.0 µM -2% | [9]; at 100.0 µM 24% | [10]; [17] 43% | [10]; [18] 43% | [10]; at 50.0 µM 34.2% | [11]; at 1.2 µM -2% | [11]; at 3.7 µM 1% | [11]; [17] -4% | [11]; at 11.0 µM 12% | [11]; at 33.0 µM 5% | [11]; [18] -4% | [11]; at 50.0 µM 29.3% | [11]; at 100.0 µM 32% | [12]; at 1.2 µM -2% | [12]; at 3.7 µM -4% | [12]; at 11.0 µM -5% | [12]; at 33.0 µM -1% | [12]; at 100.0 µM 42% | [13]; at 1.2 µM -1% | [13]; at 3.7 µM -5% | [13]; at 11.0 µM -4% | [13]; at 33.0 µM 8% | [13]; at 100.0 µM 0% | [14]; at 1.2 µM -4% | [14]; at 3.7 µM -6% | [14]; at 11.0 µM -6% | [14]; at 33.0 µM 14% | [14]; at 100.0 µM 59% | [15]; [17] 45% | [15]; [18] 45% | [16]; at 1.2 µM 2% | [16]; at 3.7 µM -6% | [16]; at 11.0 µM 3% | [16]; at 33.0 µM 32%
active: [1]; at 100.0 µM 72% | [5]; [17] 95% | [5]; [18] 95% | [5]; at 100.0 µM 73% | [8]; [17] 77% | [8]; [18] 77% | [15]; at 50.0 µM 78% | [16]; at 100.0 µM 80%
